Source: PubChem BioAssay AID1508601 (ICCB-Longwood Screening Facility, Harvard Medical School, 2020)
About 85 (1%) of roughly 5,700 compounds were called active. Rule as the data show it: active = p53-positive nuclei above about 36% (passing the limit was not always enough); inactive = the rest. For the sample, actives were picked, then their nearest neighbours and some compounds at random.

What was measured:
[1] = p53 stabilisation in HPV-positive human cells, imaging, p53-positive nuclei imaging, 24 h, 48 h (AID 1508601); settings: 24/48 h
[2] = target: Cellular tumor antigen p53 (Homo sapiens) (UniProt P04637); experiment: as above; settings: 24/48 h, stronger effect = higher value
[3] = measured here: cell number at 24 h, concentration not given here
[4] = measured here: cell number at 48 h, concentration not given here
[5] = measured here: p53 positive nuclei at 24 h, concentration not given here
[6] = measured here: cell number at 24 h, Library stock concentration: 80 uM
[7] = measured here: cell number at 24 h, Library stock concentration: 400 uM
[8] = measured here: cell number at 24 h, Library stock concentration: 2 mM
[9] = measured here: cell number at 24 h, Library stock concentration: 10 mM
[10] = measured here: cell number at 48 h, Library stock concentration: 80 uM
[11] = measured here: cell number at 48 h, Library stock concentration: 400 uM
[12] = measured here: cell number at 48 h, Library stock concentration: 2 mM
[13] = measured here: cell number at 48 h, Library stock concentration: 10 mM
[14] = Library stock concentration: 80 uM
[15] = Library stock concentration: 400 uM
[16] = Library stock concentration: 2 mM
[17] = Library stock concentration: 10 mM
[18] = measured here: p53 positive nuclei at 24 h, Library stock concentration: 80 uM
[19] = measured here: p53 positive nuclei at 24 h, Library stock concentration: 400 uM
[20] = measured here: p53 positive nuclei at 24 h, Library stock concentration: 2 mM
[21] = measured here: p53 positive nuclei at 24 h, Library stock concentration: 10 mM

Chain of Cellular tumor antigen p53 (Homo sapiens) (P04637 whole entry, looked up): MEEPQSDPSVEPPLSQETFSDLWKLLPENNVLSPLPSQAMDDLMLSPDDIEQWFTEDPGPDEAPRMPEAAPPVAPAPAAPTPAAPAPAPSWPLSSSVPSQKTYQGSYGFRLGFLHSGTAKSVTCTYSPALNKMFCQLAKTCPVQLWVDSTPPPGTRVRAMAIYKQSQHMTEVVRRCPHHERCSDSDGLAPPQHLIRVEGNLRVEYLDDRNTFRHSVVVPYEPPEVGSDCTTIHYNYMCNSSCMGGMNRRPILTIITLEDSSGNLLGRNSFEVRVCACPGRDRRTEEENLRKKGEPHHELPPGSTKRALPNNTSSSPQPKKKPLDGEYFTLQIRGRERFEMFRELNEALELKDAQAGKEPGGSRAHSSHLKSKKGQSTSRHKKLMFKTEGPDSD

## COc1nccnc1-c1ccc2c(c1)OCO2
[1]; [3]
  nuclei count, normalised: 115%
[1]; [4]
  nuclei count, normalised: 114%
[2]; concentration not given here
  p53-positive nuclei, normalised: -0.145% (inactive)
[2]; [5]
  p53-positive nuclei, normalised: -0.0884%

## NC(=O)c1ccc(-c2nc(-c3ccc4c(c3)OCCO4)c(-c3ccccn3)[nH]2)cc1
[1]; [6]
  nuclei count, normalised: 108%
[1]; [7]
  nuclei count, normalised: 108%
[1]; [8]
  nuclei count, normalised: 103%
[1]; [9]
  nuclei count, normalised: 105%
[1]; [3]
  nuclei count, normalised: 114%
[1]; [10]
  nuclei count, normalised: 111%
[1]; [11]
  nuclei count, normalised: 111%
[1]; [12]
  nuclei count, normalised: 103%
[1]; [13]
  nuclei count, normalised: 99.9%
[1]; [4]
  nuclei count, normalised: 116%
[2]; [14]
  p53-positive nuclei, normalised: 0.102% (inactive)
[2]; [15]
  p53-positive nuclei, normalised: 0.159% (inactive)
[2]; [16]
  p53-positive nuclei, normalised: -0.0937% (inactive)
[2]; [17]
  p53-positive nuclei, normalised: 0.066% (inactive)
[2]; concentration not given here
  p53-positive nuclei, normalised: -0.0133% (inactive)
[2]; [18]
  p53-positive nuclei, normalised: -0.0114%
[2]; [19]
  p53-positive nuclei, normalised: 0.0817%
[2]; [20]
  p53-positive nuclei, normalised: -0.00675%
[2]; [21]
  p53-positive nuclei, normalised: 0.138%
[2]; [5]
  p53-positive nuclei, normalised: -0.0284%

## c1nc(-c2ccc3c(c2)OCCO3)c2sccc2n1
[1]; [3]
  nuclei count, normalised: 74.2%
[1]; [4]
  nuclei count, normalised: 38.4%
[2]; concentration not given here
  p53-positive nuclei, normalised: 68.7% (active)
[2]; [5]
  p53-positive nuclei, normalised: 3%

## CC=C1NC(=O)C2CSSCCC=CC(CC(=O)NC(C(C)C)C(=O)N2)OC(=O)C(C(C)C)NC1=O (stereo not drawn)
[1]; measured here: cell number at 24 h, Library stock concentration: 3.33 mM
  nuclei count, normalised: 45.3%
[1]; measured here: cell number at 48 h, Library stock concentration: 3.33 mM
  nuclei count, normalised: 13.5%
[2]; Library stock concentration: 3.33 mM
  p53-positive nuclei, normalised: 138% (active)
[2]; measured here: p53 positive nuclei at 24 h, Library stock concentration: 3.33 mM
  p53-positive nuclei, normalised: 79.1%

## OC1CCC(Nc2ncc3nc(Nc4c(F)cc(F)cc4F)n(C4CCOC4)c3n2)CC1 (stereo not drawn)
[1]; [6]
  nuclei count, normalised: 108%
[1]; [7]
  nuclei count, normalised: 111%
[1]; [8]
  nuclei count, normalised: 106%
[1]; [9]
  nuclei count, normalised: 114%
[1]; [10]
  nuclei count, normalised: 111%
[1]; [11]
  nuclei count, normalised: 111%
[1]; [12]
  nuclei count, normalised: 112%
[1]; [13]
  nuclei count, normalised: 113%
[2]; [14]
  p53-positive nuclei, normalised: 0.0644% (inactive)
[2]; [15]
  p53-positive nuclei, normalised: -0.0934% (inactive)
[2]; [16]
  p53-positive nuclei, normalised: -0.0819% (inactive)
[2]; [17]
  p53-positive nuclei, normalised: -0.265% (inactive)
[2]; [18]
  p53-positive nuclei, normalised: 0.0898%
[2]; [19]
  p53-positive nuclei, normalised: -0.0608%
[2]; [20]
  p53-positive nuclei, normalised: -0.051%
[2]; [21]
  p53-positive nuclei, normalised: -0.0545%
